AC50 and outcome data for two compounds are collected here from PubChem BioAssay (EPA / NIEHS).

One assay concerns IYD (gene 389434). Briefly: CCTE_GLTED_hIYD: CCTE's human Iodotyrosine Deiodinase (xIYD) Inhibition Assay, Great Lakes Toxicology and Ecology Division (GLTED) Lab (AID 2284317; active = hit-call score of the fitted dose curve at least 0.9, where 1 is the maximum;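 note: cell-free human IYD enzyme made in baculovirus insect cells; iodide freed from monoiodotyrosine measured by cerium arsenite color change at 420 nm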). In a few lines: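 hIYD: baculovirus-expressed human IYD deiodinated monoiodotyrosine for 3 h with test chemical; free iodide was measured by Sandell-Kolthoff absorbance at 420 nm and normalized to MNT and DMSO/NaOH controls.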

Assay [1] in a line: UKN5_HCS_SBAD2_cell_viability: Viability Assessment in the University of Konstanz (UKN) Leist Lab Neurite Outgrowth Assay in human iPSC-derived immature Dorsal Root Ganglia Neurons (UKN5) (AID 2284056). An outline of the steps: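 iPSC-derived immature peripheral neurons (SBAD2) seeded on Matrigel with CHIR99021, SU5402 and DAPT, dosed 1 h later for 24 h. Viability from Hoechst H-33342 and calcein-AM live staining, high-content imaging; bidirectional fit versus DMSO.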

Assay [2] is described as follows: UKN5_HCS_SBAD2_neurite_outgrowth: University of Konstanz (UKN) Leist Lab Neurite Outgrowth Assay in human iPSC-derived immature Dorsal Root Ganglia Neurons (UKN5) (AID 2284070). The conditions noted are these: actives raise or lower the signal. In a few lines:
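SBAD2 iPSC-derived immature peripheral neurons on Matrigel, 100.000 cells/cm2, medium with CHIR99021 (1.5 uM), SU5402 (5 uM), DAPT (5 uM); compound added 1 h post-seeding for 24 h. Calcein-AM neurite area by high-content imaging; Hoechst H-33342 viability; bidirectional fit vs DMSO.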

Assay [3] is described as follows: UKN2_HCS_IMR90_neural_migration: University of Konstanz (UKN) Leist Lab Neural Crest Cell Migration Assay in human induced IMR90 Pluripotent Stem Cells (UKN2) (AID 2284204). The conditions noted are these: actives raise or lower the signal. An outline of the steps:
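Migration of human IMR90-derived neural crest cells into a stopper-defined gap is imaged after 24 h chemical treatment. Activity is fitted bidirectionally relative to DMSO.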

The nature of assay [4]: UKN4_HCS_LUHMES_neurite_outgrowth: University of Konstanz (UKN) Leist Lab Neurite Outgrowth Assay in human LUHMES cells (UKN4) (AID 2284206). Conditions: actives raise or lower the signal. In a few lines: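 Human LUHMES neuronal precursors, differentiated 2 days then replated without cAMP and GDNF, exposed to compounds for 24 h. Neurite area imaged by high-content microscopy after calcein-AM live staining; Hoechst H-33342 for viability; bidirectional fit versus DMSO.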

Assay [5] is described as follows: IUF_NPC1b_proliferation_BrdU_72hr: Leibniz Research Institute for Environmental Medicine (IUF) 72-hour Neural Progenitor Cell Bromodeoxyuridine (BrdU) Proliferation Assay (NPC1b) (AID 2284207). In a few lines:
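Proliferation of primary human neural progenitor cells: 72 h compound treatment at 37C, 5% CO2, pH 7.2-7.6, in EGF/FGF-containing medium. Readout is BrdU uptake (last 16 h) by chemiluminescent ELISA, normalised to DMSO.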

Assay [6] is described as follows: IUF_NPC1_viability_72hr: Viability Assessment at 72 hours in the Leibniz Research Institute for Environmental Medicine (IUF) Neural Progenitor Cell Proliferation Assay (NPC1) (AID 2284209). An outline of the steps:
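Single spheres (0.25-0.35 mm) of human fetal cortex-derived neural progenitor cells were grown in proliferation medium with EGF and FGF at 37C and 5% CO2. They were exposed for 72 h without renewal, and viability was read by alamar blue resorufin fluorescence.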

Assay [7] in a line: UKN4_HCS_LUHMES_cell_viability: Viability Assessment in the University of Konstanz (UKN) Leist Lab Neurite Outgrowth Assay in human LUHMES cells (UKN4) (AID 2284232). An outline of the steps:
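LUHMES precursors differentiated 2 days, replated at 30000 cells/well without cAMP/GDNF, then compound-treated 24 h. Viability from Hoechst H-33342 and calcein-AM live staining (30 min) by high-content fluorescence imaging; bidirectional fit versus DMSO.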

Assay [8] is described as follows: UKN2_HCS_IMR90_cell_viability: Viability Assessment in the University of Konstanz (UKN) Leist Lab Neural Crest Cell Migration Assay in human induced IMR90 Pluripotent Stem Cells (UKN2) (AID 2284233).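 Note: viability of neural crest cells differentiated from IMR90 iPSC measured by calcein-AM fluorescence imaging; cells exposed to compound for 24 h after a 24 h migration phase.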 In a few lines: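 Human IMR90-derived neural crest cells were allowed to migrate for 24 h into a cell-free zone, then exposed to test chemicals for 24 h. Calcein-AM and Hoechst staining with high-content imaging gave viability, analysed against DMSO baseline.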

The nature of assay [9]: IUF_NPC2c_oligodendrocyte_migration_120hr: Leibniz Research Institute for Environmental Medicine (IUF) 120-hour Neural Progenitor Cell Migration Assay for Oligodendrocyte Migration (NPC2c) (AID 2284297).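 Note: O4-positive oligodendrocyte migration distance divided by radial glia migration distance.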 An outline of the steps:
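Using fetal brain neural progenitor spheres differentiating in N2 medium at 37C, compounds were present for 120 h. Oligodendrocyte migration distance, normalized to radial glia migration, was measured from imaged O4 staining.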

Assay [10] is described as follows: IUF_NPC2a_radial_glia_migration_120hr: Leibniz Research Institute for Environmental Medicine (IUF) 120-hour Neural Progenitor Cell Migration Assay for Radial Glia Migration (NPC2a) (AID 2284298). In a few lines: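 Exposure of 0.3 mm primary hNPC spheres runs day 0 to 120 h with a half-volume medium change at day 3. Fixed cells get Hoechst staining; high-content analysis of nuclear positions yields radial glia migration distance per well, compared against DMSO controls.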

Assay [11] is described as follows: IUF_NPC2b_neuronal_migration_120hr: Leibniz Research Institute for Environmental Medicine (IUF) 120-hour Neural Progenitor Cell Migration Assay for Neuron Migration (NPC2b) (AID 2284300). An outline of the steps:
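Fetal human NPC spheres migrate on PDL/laminin during 120 h compound treatment; neuronal migration distance, glia-normalized, scored versus DMSO control.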

A short description of assay [12]: IUF_NPC3_neuronal_differentiation_120hr: Leibniz Research Institute for Environmental Medicine (IUF) 120-hour Neuronal Differentiation Assay (NPC3) (AID 2284301). An outline of the steps: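 Single 0.3 mm neurospheres from human fetal cortex were plated in differentiation medium containing test compound. Medium was half-replaced on day 3. After 120 h cells were fixed, immunostained and imaged, and neuronal fraction was scored against DMSO control.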

Assay [13] in a line: IUF_NPC4_neurite_length_120hr: Leibniz Research Institute for Environmental Medicine (IUF) 120-hour Neuronal Morphology Assay for Neurite Length (NPC4) (AID 2284302). An outline of the steps:
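Read-out is mean neurite length in µm of TUBB3-positive neurons, skeletonized from high-content fluorescence images after 120 h. Single 0.3 mm primary human neural progenitor spheres differentiated on poly-D-lysine/laminin under continuous compound exposure; DMSO was baseline.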

The nature of assay [14]: IUF_NPC5_oligodendrocyte_differentiation_120hr: Leibniz Research Institute for Environmental Medicine (IUF) 120-hour Oligodendrocyte Differentiation Assay (NPC5) (AID 2284304; active = hit-call score of the fitted dose curve at least 0.9, where 1 is the maximum;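 note: primary human fetal neural progenitor spheres plated to migrate and differentiate; share of O4-positive cells among Hoechst nuclei found by CNN image analysis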). In a few lines:
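After plating on poly-D-lysine/laminin, fetal-derived hNPC spheres differentiated for 120 h at 37C in compound-containing N2 medium, refreshed by half on day 3. O4 immunostaining over Hoechst nuclei in the migration zone gave oligodendrocyte percentage relative to DMSO.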

A short description of assay [15]: IUF_NPC4_neurite_area_120hr: Leibniz Research Institute for Environmental Medicine (IUF) 120-hour Neuronal Morphology Assay for Neurite Area (NPC4) (AID 2284305; active = hit-call score of the fitted dose curve at least 0.9, where 1 is the maximum). An outline of the steps:
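Neurite area is read out as the mean pixel area, excluding nuclei, of skeletonized TUBB3-positive neurons imaged after 120 h. Primary human neural progenitor spheres differentiated on poly-D-lysine/laminin with compound present from day 0. Activity was referenced to DMSO controls.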

Assay [16] is described as follows: IUF_NPC2-5_cell_number_120hr: Cell Number Assessment at 120 hours in the Leibniz Research Institute for Environmental Medicine (IUF) Neural Progenitor Cell Migration and Differentiation Assay (NPC2-5) (AID 2284308).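 Note: count of Hoechst-stained nuclei in migration zone around plated human neural progenitor spheres.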 In a few lines: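 Seven-point serial dilutions plus solvent control were applied to plated 0.3 mm hNPC spheres at differentiation start, with medium half-replaced at day 3. Nuclei positive for Hoechst in the migration zone were enumerated at 120 h.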

Assay [17] can be described thus: IUF_NPC2-5_viability_120hr: Viability Assessment at 120 hours in the Leibniz Research Institute for Environmental Medicine (IUF) Neural Progenitor Cell Migration and Differentiation Assay (NPC2-5) (AID 2284312). An outline of the steps:
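Alamar blue resorufin fluorescence read after 5 days of differentiation, with compound present from day 0 and replenished at day 3. Primary hNPC spheres on laminin-coated plates, 37C; seven concentrations plus solvent control, fitted against DMSO.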

Results filed as inconclusive are left out. Calls of active or inactive are those of the source. Rule for the calls, unless noted: active = hit-call score of the fitted dose curve at least 0.9, where 1 is the maximum; inactive = score below 0.9.

As to `N[C@@H](Cc1ccc(O)c([N+](=O)[O-])c1)C(=O)O`, in the assay with IYD (gene 389434), the AC50 is 0.0253 µM (active).
`CC(=O)OC/N=[N+](\C)[O-]`: the result in [1], in assay [3], in [7], in assay [8], in [9] and in assay [10] was inactive. For the same compound, the compound was called inactive in [11], in assay [12], in [13], in assay [14], in assay [15] and in assay [16]. For the same compound, the call in [17] was inactive. For the same compound, the half-maximal activity concentration (AC50) in assay [2] is 613 µM (active); in assay [4] it was 721 µM (active); in assay [5], 371 µM (active); in [6] it was 1150 µM (active).

In general, AC50 refers to the concentration at which the activity in the assay is half-maximal.
